Data reported in PubChem BioAssay (NCATS).
A number with no mark means an inactive call. Inconclusive results are not listed. For part of these data: Entries with a potency or affinity are not part of this list. Active and inactive are the calls of the source. Unless noted, the rule behind the calls is not given here.

Assays:
[1] = Ebola virus entry assay, green fluorescence channel
[2] = Ebola virus entry assay, blue channel fluorescence
[3] = Ebola virus entry assay, ratio channel
[4] = Ebola virus entry assay, green channel fluorescence
[5] = Ebola virus entry assay, reporter ratio channel; Channel type: primary
[6] = Ebola virus entry assay, blue channel (ratio component)
[7] = qHTS assay for measurement of the activity of small molecule inhibitors on Zika virus induced Caspase-3 activity in human iPSC derived neural progenitor cells (hNPCs) (AID 1224857; active = well fitted inhibition curve with a large enough effect; note: % of control where 0% means no effect; nearly all actives have a fitted effect of over 65% in size); conditions: hNPCs ZIKV-induced caspase-3/7, Caspase-Glo luminescence, 6 h; series mostly up to 45.7 µM
Method in brief: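 Zika virus (2 FFU/cell) infection of human iPSC-derived NPCs, 6 h, following 1 h compound preincubation. Read-out: Caspase-Glo 3/7 luminescence.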

[8] = qHTS assay for measurement of the activity of small molecule inhibitors on Zika virus induced Caspase-3 activity in human astrocytoma cells (AID 1224859; active = well fitted inhibition curve with a large enough effect;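 note: plate controls were ZIKV-infected untreated cells for no effect and uninfected cells for full effect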); conditions: SNB-19 ZIKV-induced caspase-3/7, luminescence, 6 h; series mostly up to 45.7 µM
Method in brief: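 Caspase activation in ZIKV-infected SNB-19 cells (2 FFU/cell, 6 h) measured by Caspase-Glo 3/7 luminescence after 30 min RT; compound pre-incubated 1 h; normalised to uninfected and infected controls.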
Throughout, for efficacy: 0% is about no effect.

Row | Compound | efficacy [1] | outcome [2] | outcome [3] | outcome [4] | outcome [5] | outcome [6] | Potency [7] | outcome [8] | AC50 [2] | AC50 [3] | AC50 [5]
1 | C[C@H]1C[C@H]2[C@@H]3CCC4=CC(=O)C=C[C@]4(C)[C@H]3C(=O)C[C@]2(C)[C@@]1(O)C(=O)CO | -24.9% | inactive | inactive | inactive | inactive | inactive | – | – | – | – | –
2 | O=c1[nH]cnc2c1ncn2[C@@H]1O[C@H](CO)[C@@H](O)[C@H]1O | -42.8% | inactive | inactive | inactive | inactive | inactive | – | – | – | – | –
3 | CNc1c2c(nn1C)CCCC2 | -13.1% | inactive | inactive | inactive | inactive | inactive | – | – | – | – | –
4 | C[C@]12CCC(=O)C=C1CC[C@@H]1[C@@H]2C(=O)C[C@@]2(C)[C@H]1CC[C@]2(O)C(=O)CO | 28.7% | inactive | inactive | inactive | inactive | inactive | – | – | – | – | –
5 | C#Cc1ccc(-c2ccccc2F)cc1 | 15.3% | inactive | inactive | inactive | inactive | inactive | – | – | – | – | –
6 | CC(C)C(=O)Nc1cccc(C2CN3CCSC3=N2)c1 (stereo unspecified) | -12.5% | inactive | inactive | inactive | inactive | inactive | – | – | – | – | –
7 | CC(C(=O)O)c1ccc(CC2CCCC2=O)cc1 (stereo unspecified) | 31.1% | inactive | inactive | inactive | inactive | inactive | – | – | – | – | –
8 | CCCCCCCCCCCCCCC[C@H](O)[C@@H](N)CO | 25.9% | inactive | inactive | inactive | inactive | inactive | – | – | – | – | –
9 | CCCCC1C(=O)NC(=O)N(C2CCCCC2)C1=O (stereo unspecified) | 18.4% | inactive | inactive | inactive | inactive | inactive | inactive | inactive | – | – | –
10 | O=C(O)CCCCCCNC1c2ccccc2CCc2ccccc21 | 26.2% | inactive | inactive | inactive | inactive | inactive | inactive | inactive | – | – | –
11 | COc1cc(N)c(Cl)cc1C(=O)NC1CN2CCC1CC2 (stereo unspecified) | -20.5% | inactive | inactive | inactive | inactive | inactive | inactive | – | – | – | –
12 | O=c1[nH]c(=O)c2[nH]c(=O)[nH]c2[nH]1 | 22% | inactive | inactive | inactive | inactive | inactive | – | – | – | – | –
13 | O=C(O)/C=C/c1ccc(Cn2ccnc2)cc1 | -14.9% | inactive | inactive | inactive | inactive | inactive | – | – | – | – | –
14 | NC(N)=NCCC[C@H](N)C(=O)O | -16.3% | inactive | inactive | inactive | inactive | inactive | – | – | – | – | –
15 | O=C(NOCC1CC1)c1ccc(F)c(F)c1Nc1ccc(I)cc1Cl | 18.5% | – | – | inactive | – | inactive | – | – | 7.94 µM (active) | 15.8 µM (active) | 15.8 µM (active)
16 | O=C(O)C(=O)Nc1cccc(-c2nn[nH]n2)c1 | 14.4% | inactive | inactive | inactive | inactive | inactive | – | – | – | – | –
17 | Cc1ncc([N+](=O)[O-])n1C | 20.2% | inactive | inactive | inactive | inactive | inactive | – | – | – | – | –
18 | CCCCN(CCN(CCCC)C(=O)N1CCOCC1)C(=O)N1CCOCC1 | 15.6% | inactive | inactive | inactive | inactive | inactive | – | – | – | – | –
19 | CCOC(=O)NC(C)(C)Cc1ccc(Cl)cc1 | -26.2% | inactive | inactive | inactive | inactive | inactive | inactive | inactive | – | – | –
20 | CC1CCc2cc(F)cc3c(=O)c(C(=O)O)cn1c23 (stereo unspecified) | -9.54% | inactive | inactive | inactive | inactive | inactive | – | – | – | – | –
21 | Oc1ccc(C(O)CNCCCCCCNCC(O)c2ccc(O)c(O)c2)cc1O (stereo unspecified) | 16% | inactive | inactive | inactive | – | inactive | – | – | – | – | 44.7 µM (active)
22 | CNC(C)Cc1ccc2c(c1)OCO2 (stereo unspecified) | -15.1% | inactive | inactive | inactive | inactive | inactive | inactive | inactive | – | – | –
23 | CCCCCC1Nc2cc(C(F)(F)F)c(S(N)(=O)=O)cc2S(=O)(=O)N1 (stereo unspecified) | -15.8% | inactive | inactive | inactive | inactive | inactive | – | – | – | – | –
24 | O=C(O)COC(=O)Cc1ccccc1Nc1c(Cl)cccc1Cl | 31.8% | inactive | inactive | inactive | inactive | inactive | – | – | – | – | –
25 | C1CN2CCC1CC2 | -16% | inactive | inactive | inactive | inactive | inactive | inactive | inactive | – | – | –
26 | C[C@]12CC[C@H](O)CC1=CC[C@@H]1[C@@H]2CC[C@]2(C)C(=O)CC[C@@H]12 | 42.1% | inactive | inactive | inactive | inactive | inactive | inactive | inactive | – | – | –
27 | CCCCNc1cc(C(=O)O)cc(S(N)(=O)=O)c1Oc1ccccc1 | -14.8% | inactive | inactive | inactive | inactive | inactive | – | – | – | – | –

Row | Compound | efficacy [1] | outcome [2] | outcome [3] | outcome [4] | outcome [5] | outcome [6] | Potency [7] | outcome [8] | AC50 [2] | AC50 [3] | AC50 [5]
28 | OC[C@H]1O[C@@H](n2cnc3c(=S)nc[nH]c32)[C@H](O)[C@@H]1O | 23.6% | inactive | inactive | inactive | inactive | inactive | – | – | – | – | –
29 | CCCCCCCCCCCCOS(=O)(=O)O | -26.4% | inactive | inactive | inactive | inactive | inactive | – | – | – | – | –
30 | CCCOC(=O)c1ccc(N)cc1 | 7.92% | inactive | inactive | inactive | inactive | inactive | – | – | – | – | –
31 | O=c1ccc2ccccc2o1 | 11.1% | inactive | inactive | inactive | inactive | inactive | – | – | – | – | –
32 | ClCCCN1CCN(c2cccc(Cl)c2)CC1 | 26.2% | inactive | inactive | inactive | inactive | inactive | inactive | inactive | – | – | –
33 | CCOc1ccc(C(=O)OCCN(CC)CC)cc1 | 22.6% | inactive | inactive | inactive | inactive | inactive | – | – | – | – | –
34 | OC[C@@H](O)[C@@H](O)[C@H](O)[C@H](O)CO | 11.8% | inactive | inactive | inactive | inactive | inactive | – | – | – | – | –
35 | N[C@@H](CSCCCO)C(=O)O | 25.1% | inactive | inactive | inactive | inactive | inactive | – | – | – | – | –
36 | CCc1oc2ccccc2c1C(=O)c1cc(Br)c(O)c(Br)c1 | 16.5% | inactive | inactive | inactive | inactive | inactive | – | – | – | – | –
37 | C#C[C@]1(O)CC[C@H]2[C@@H]3CCc4cc(OC)ccc4[C@H]3CC[C@@]21C | 19% | inactive | – | inactive | – | inactive | – | – | – | 2.82 µM (active) | 2.82 µM (active)
38 | N[C@@H](Cc1ccc(O)cc1)C(=O)O | 37.7% | inactive | inactive | inactive | inactive | inactive | – | – | – | – | –
39 | Nc1ccn(C2CO[C@H](CO)O2)c(=O)n1 (stereo partly specified) | -24% | inactive | inactive | inactive | inactive | inactive | – | – | – | – | –
40 | C[C@]12C=CC(=O)C=C1CC[C@@H]1[C@@H]2CC[C@@]2(C)[C@H]1CC[C@]2(C)O | -14% | inactive | inactive | inactive | inactive | inactive | inactive | inactive | – | – | –
41 | O=C(O)C1CCC1 | -19% | inactive | inactive | inactive | inactive | inactive | – | – | – | – | –
42 | CCOC(CN1CCN(CC(C)C(=O)c2ccccc2)CC1)c1ccccc1 (stereo unspecified) | 11.6% | – | – | inactive | inactive | inactive | – | – | 7.08 µM (active) | 10 µM (active) | –
43 | C[C@]12CC[C@@H]3c4ccc(O)cc4CC[C@H]3[C@@H]1CC[C@@H]2OC(=O)CCC1CCCC1 | 23.9% | inactive | inactive | inactive | inactive | inactive | – | – | – | – | –
44 | CCCOC(=O)Cc1ccc(OCC(=O)N(CC)CC)c(OC)c1 | -14.5% | inactive | inactive | inactive | inactive | inactive | inactive | inactive | – | – | –
45 | OC1C(O)C(O)C(O)C(O)C1O (stereo unspecified) | 12.1% | inactive | inactive | inactive | inactive | inactive | – | – | – | – | –
46 | OC(O)C(Cl)(Cl)Cl | 18.1% | inactive | inactive | inactive | inactive | inactive | inactive | inactive | – | – | –
47 | Nc1ccccc1C(=O)OCC(O)CO (stereo unspecified) | -15.8% | inactive | inactive | inactive | inactive | inactive | inactive | inactive | – | – | –
48 | COc1cc(CC#N)cc(OC)c1OC | -13.1% | inactive | inactive | inactive | inactive | inactive | inactive | inactive | – | – | –
49 | CCN(Cc1ccc(Cl)nc1)/C(=C/[N+](=O)[O-])NC | -11.7% | inactive | inactive | inactive | inactive | inactive | inactive | inactive | – | – | –
50 | CC(CC(C(N)=O)(c1ccccc1)c1ccccc1)N(C)C (stereo unspecified) | 13% | inactive | inactive | inactive | inactive | inactive | – | inactive | – | – | –
51 | CCNc1nc(Cl)nc(NCC)n1 | 16.6% | inactive | inactive | inactive | inactive | inactive | inactive | inactive | – | – | –
52 | O=C(O)Cc1ccccc1 | -19.3% | inactive | inactive | inactive | inactive | inactive | inactive | inactive | – | – | –
53 | C[N+](C)(C)CCOC(=O)C(O)(c1ccccc1)c1ccccc1 | -27.9% | inactive | inactive | inactive | inactive | inactive | – | inactive | – | – | –
